An excerpt weighted towards active compounds, which were near 9.9% of everything screened.
ALDH1A1 block: inhibitors of human aldehyde dehydrogenase 1A1. P00352. Purified ALDH1A1, NADH fluorescence, propionaldehyde substrate. Potency, µM (highest dose often 75.3 µM), without a hit: top-dose activity, negative = inhibition, hits mostly inhibitors. 220,000 compounds, 7.3% hits. AID 1030; active = well fitted inhibition curve with a large enough effect, not every such curve was filed as active; inconclusive = small, poorly fitted or top-dose-only effect, or another doubt; inactive = no such curve, though single readings can be large or run the other way;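 also: plate controls were no enzyme wells and a reference inhibitor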
Tau ThT inhib: blocks human tau fibril formation measured by thioflavin T | 270,000 compounds, 2.1% hits | Potency, µM (series often up to 57.4 µM), for the others: at the top dose activity, negative = inhibition, actives largely listed as inhibitors | recombinant tau K18 P301L, heparin-induced fibrillization, ThT fluorescence; also: nearly all actives have a fitted effect of over 55% in size
Target sequence (P10636 561-689 P618L limits assumed): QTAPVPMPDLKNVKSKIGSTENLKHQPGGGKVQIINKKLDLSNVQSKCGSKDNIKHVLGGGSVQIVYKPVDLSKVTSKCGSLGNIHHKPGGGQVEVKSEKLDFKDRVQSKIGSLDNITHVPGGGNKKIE
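In this qHTS, human K18 P301L tau is incubated with compound and heparin for 6 hr at 37 C, and Thioflavin T fluorescence then reports fibril load.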
Tau fluor counter: counter-screen for tau fibril formation inhibitors; tau K18 P301L Alexa594 fluorescence, heparin fibrillization; Potency, µM (doses to about 57.7 µM), inactives show at the highest dose activity change, negative = decrease; 280,000 compounds, 0.93% hits; AID 1463; also: nearly all actives have a fitted effect of over 55% in size
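Human tau K18 P301L (15 uM unlabeled, 0.24 uM Alexa 594-labeled) in 100 mM sodium acetate pH 7 with 20 uM heparin, 6 hr at 37 C. ThT 30 uM added, 1 hr ambient; Alexa 594 FP and total fluorescence read at 555/632 nm.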
Tau FP inhib: inhibitors of human tau fibril formation; 280,000 compounds, 0.39% hits; K18 P301L tau heparin fibrillization, Alexa594 FP, 6 h; Potency, µM (highest dose often 57.7 µM), inactives show at the highest dose activity, negative = inhibition, most hits filed as inhibitors; also: nearly all actives have a fitted effect of over 55% in size
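K18 P301L tau (15 uM unlabeled/0.24 uM Alexa 594-labeled, final) + compound + heparin 20 uM final; 100 mM NaOAc pH 7; 6 hr 37 C; ThT 30 uM final added, 1 hr RT; FP ex 555/em 632 nm.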
JMJD2E inh: JMJD2E (human) inhibition | JMJD2E catalytic domain, FDH-coupled NADH fluorescence (FDH is formaldehyde dehydrogenase) | Potency, µM (series often up to 57.1 µM), without a hit: at the highest dose activity change, negative = inhibition, usual class: inhibitors | 230,000 compounds, 1.6% hits; active = well fitted inhibition curve with a large enough effect, not every such curve was filed as active; inconclusive = small, poorly fitted or top-dose-only effect, or another doubt; inactive = no such curve, though single readings can be large or run the other way;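 also: 0% = wells with enzyme and -100% = buffer wells without enzyme; nearly all actives have a fitted effect of over 50% in size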
Target sequence (B2RXH2 1-337 limits assumed): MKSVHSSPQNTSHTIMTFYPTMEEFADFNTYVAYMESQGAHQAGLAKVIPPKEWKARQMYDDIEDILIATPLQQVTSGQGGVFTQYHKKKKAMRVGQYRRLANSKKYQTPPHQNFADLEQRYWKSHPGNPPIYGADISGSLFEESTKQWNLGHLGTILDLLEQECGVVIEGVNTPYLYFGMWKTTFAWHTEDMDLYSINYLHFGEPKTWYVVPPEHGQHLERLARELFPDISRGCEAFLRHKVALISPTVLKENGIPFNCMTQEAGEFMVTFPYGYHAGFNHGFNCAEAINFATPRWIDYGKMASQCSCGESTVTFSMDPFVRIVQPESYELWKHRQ
HPGD inh: HPGD (human) dehydrogenase inhibition; Potency, µM, inactives show at the highest dose activity change, negative = inhibition, hits mostly inhibitors; AID 894; 150,000 compounds, 4.3% hits; purified HPGD, NADH fluorescence kinetic, PGE2 substrate; active = well fitted inhibition curve with a large enough effect, not every such curve was filed as active; inconclusive = small, poorly fitted or top-dose-only effect, or another doubt; inactive = no such curve, though single readings can be large or run the other way
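20 nM HPGD preincubated 15 min at room temperature with compound in 50 mM Tris-HCl pH 8, 0.01% Tween 20. Started with 1 mM NAD+ and 30 uM prostaglandin E2; NADH fluorescence (360/450 nm) read 5 times over 30-s intervals, last minus first.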
* hit, by the source's call; ? = inconclusive; nt = not tested or not shown; [ ] = remark or other dose. Unless noted, calls follow the shape of the dose curve; as a rule, active = well fitted curve in the direction sought with a large enough effect; inconclusive = small, poorly fitted or top-dose-only effect, or another doubt; inactive = no such curve, though single readings can be large; an effect the other way counts as inactive or inconclusive. Unless noted, % is scaled to controls: 0 for no effect and ±100 for the full control effect; potency is read from the fitted curve at half-maximal effect.

SMILES | ALDH1A1 block | Tau ThT inhib | Tau fluor counter | Tau FP inhib | JMJD2E inh | HPGD inh
COc1ccc(-c2nc3ccc(NS(=O)(=O)c4ccc(C)cc4)cc3o2)cc1 | nt | 6.3% | 15.8µM*[quencher] | -13.5% | nt | nt
COc1ccc(CCn2c(C)cc(C(=O)CCl)c2C)cc1OC | 0.112µM* | ? | -7.3% | 0.6% | -16.0% | nt
Cc1ccc(-c2ccc(/C=C/C(=O)c3ccccc3)o2)cc1 | 3.16µM* | 12.6µM* | -15.1% | -7.4% | ? | 14.1µM*
Cc1ccc(C2=NN(CC(=O)NCCc3ccccc3)C(=O)CC2)cc1 | nt | -4.6% | -12.5% | -7.2% | nt | nt
Cc1cc(C(=O)c2ccc(Cl)cc2)c(NC(=O)CCl)s1 | 0.891µM* | ? | -14.6% | -1.1% | -5.4% | -8.2%
COc1nc(/C=C/N(C)C)c([N+](=O)[O-])c(OC)n1 | ? | 8.91µM* | ? | -5.5% | -1.2% | nt
O=C(C(Cl)Cl)N1CCN(Cc2ccccc2)CC1 | 1.78µM* | -10.7% | 3.5% | 4.6% | -2.0% | -21.1%
CCc1ccc(NC(=O)C(=O)NCCOc2ccccc2Cl)cc1 | 9.2% | -1.7% | -3.0% | 6.2% | 10.1% | nt
CCOC(=O)C1(CC)NC(c2ccco2)C2C(=O)N(c3ccc(C)cc3)C(=O)C21 (stereo not given) | 14.1µM* | ? | -1.7% | ? | -0.7% | -12.7%
CCOc1ccccc1NC(=O)Cn1c(=O)n(Cc2ccccc2)c(=O)c2cccnc21 | nt | -3.3% | ? | -12.1% | nt | nt
CCCCn1cc(S(=O)(=O)c2ccc(F)cc2)c(=O)c2ccccc21 | nt | 1.9% | -2.7% | -5.0% | nt | nt
O=C(OCC(=O)N1CCc2ccccc21)c1ccc[nH]c1=O | -14.8% | 7.2% | 7.5% | 3.0% | -18.6% | nt
Cc1ccc2nc(N/N=C/c3ccco3)cc(C)c2c1 | -3.9% | 17.8µM* | ? | 7.9% | ? | nt
COc1ccc(N(C)C(=O)c2cnc(N3CCN(c4ncccn4)CC3)c3ccccc23)cc1 | -7.3% | ? | -10.6% | 5.2% | 2.0% | 28.2µM*
CCCCNC(=S)Nc1cccc2cnccc12 | ? | -8.9% | -7.1% | 2.6% | -5.8% | nt
CCC(Oc1ccccc1)C(=O)Nc1nc2c(s1)C(=O)CC(C)(C)C2 (stereo not given) | 12.6µM* | -2.3% | -5.7% | 1.9% | -22.8% | -14.3%
COc1ccc(NC(=O)c2oc3ccc(S(=O)(=O)N4CCC5(CC4)OCCO5)cc3c2C)cc1 | 22.4µM* | -9.7% | ? | -2.2% | ? | -26.2%
Cc1cccc(NC(=O)CSc2nnc(NC(=O)CN3CCCCC3)s2)c1 | 18.7% | -0.7% | 0.5% | -0.6% | 2.7% | -11.4%
CCOC(=O)C1=C(C)C(c2ccccc2OC)NC(=S)N1 (stereo not given) | 3.55µM* | -7.2% | -6.9% | -11.8% | -7.9% | -9.6%
O=S(=O)(N/N=C\c1ccc(-c2ccccc2Cl)o1)c1ccccc1 | -1.8% | 5.0% | 7.5% | 0.2% | -2.8% | 15.8µM*
CC(C)C1O/C(=N/C(=O)Nc2ccc(Cl)c(Cl)c2)NC1=O (stereo not given) | ? | 7.9% | 4.5% | -6.5% | 4.9% | 20µM*
CCN(CC)C(=O)CSc1nnc(CSc2ncccn2)n1C | nt | 9.3% | 7.8% | 4.6% | 8.9% | nt
CCc1cccc(CC)c1NC(=O)COC(=O)/C(C#N)=C/c1ccc(OC)cc1 | -14.2% | -14.4% | -2.7% | -8.5% | -1.4% | -15.9%
O=C(CSc1nnc(CCCN2C(=O)c3cccc4cccc(c34)C2=O)n1-c1ccccc1)NCCCN1CCOCC1 | ? | -3.1% | -10.3% | -3.4% | ? | ?
CC(C)CN1C(=O)c2ccccc2C1(O)Cc1ccccc1 (stereo not given) | ? | 3.9% | -11.1% | -0.6% | 0.9% | -16.4%
CCCOC(=O)c1ccc(Cl)c(NC(=O)c2cccnc2)c1 | ? | -13.7% | -17.0% | 3.8% | 8.1% | nt
COc1ccc(C(C)=O)cc1CN(C)C | 8.91µM* | -4.8% | 4.6% | 9.6% | 1.6% | -3.8%
O=[N+]([O-])c1cc(S(=O)(=O)Nc2cccc(C(F)(F)F)c2)ccc1-n1nnc2ccccc21 | ? | ? | ? | ? | 5.2% | 31.6µM*
